Data on seven sequences can be found in article PMC7862700, “An all-to-all approach to the identification of sequence-specific readers for epigenetic DNA modifications on cytosine”.

What all share (assay): DAPPL (digital affinity profiling via proximity ligation, sequencing); 10 mM Tris-HCl pH 7.5, 50 mM NaCl, 1 mM DTT, 4% glycerol, room temperature, 30 min; GST-TFs on glutathione beads, 16-mer random dsDNA library, 0.1% formaldehyde crosslink after washing; high values mean tight binding
What all share (conditions): protein: recombinant; tags: N-terminal GST; dsDNA, one strand shown

In one experiment the target is T1, FLI1 (Homo sapiens, UniProt Q01543 1-452).
T1 sequence: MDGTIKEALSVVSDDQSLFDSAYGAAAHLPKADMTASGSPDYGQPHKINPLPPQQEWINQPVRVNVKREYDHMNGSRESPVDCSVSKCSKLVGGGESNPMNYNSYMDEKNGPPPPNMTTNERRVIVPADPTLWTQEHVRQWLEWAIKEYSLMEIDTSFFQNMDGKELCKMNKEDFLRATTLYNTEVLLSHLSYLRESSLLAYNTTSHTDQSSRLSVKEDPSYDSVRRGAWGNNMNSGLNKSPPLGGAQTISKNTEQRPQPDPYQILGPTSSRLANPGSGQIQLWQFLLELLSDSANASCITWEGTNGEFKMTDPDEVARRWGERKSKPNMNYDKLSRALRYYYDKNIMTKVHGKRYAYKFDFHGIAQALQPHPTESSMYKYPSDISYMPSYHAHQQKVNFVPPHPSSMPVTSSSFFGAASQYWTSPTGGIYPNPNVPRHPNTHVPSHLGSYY
Summed up:
(§1)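 Binding signal is given per hexamer as its read frequency for a factor divided by its frequency in the tag-only sample. GST-fused human transcription factors were expressed in yeast, captured on glutathione beads, barcoded with DNA and pooled with that sample, then incubated with 200 nmole of a 16-mer random double-stranded DNA library in Tris/NaCl/DTT/glycerol buffer for 30 min at room temperature. The pools were then washed, crosslinked, proximity-ligated, amplified by PCR and sequenced on an Illumina NextSeq500.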

The target in a further experiment is T2, ELK1 (Homo sapiens, UniProt P19419 1-428).
T2 sequence: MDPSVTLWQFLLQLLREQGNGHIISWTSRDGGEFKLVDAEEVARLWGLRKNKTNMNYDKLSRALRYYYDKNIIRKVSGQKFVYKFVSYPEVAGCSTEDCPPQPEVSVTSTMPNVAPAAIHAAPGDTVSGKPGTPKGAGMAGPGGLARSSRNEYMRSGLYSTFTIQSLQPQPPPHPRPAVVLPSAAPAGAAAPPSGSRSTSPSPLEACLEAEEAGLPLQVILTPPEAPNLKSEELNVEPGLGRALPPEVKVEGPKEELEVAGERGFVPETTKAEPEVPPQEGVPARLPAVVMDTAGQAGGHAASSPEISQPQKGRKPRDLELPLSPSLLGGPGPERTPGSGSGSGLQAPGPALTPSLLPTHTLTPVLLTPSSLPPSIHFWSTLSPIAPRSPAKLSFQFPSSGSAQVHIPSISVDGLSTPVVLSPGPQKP
A digest of the protocol:
as §1

The target in the next experiment is T3, GABPA (Homo sapiens, UniProt Q06546 1-454).
T3 sequence: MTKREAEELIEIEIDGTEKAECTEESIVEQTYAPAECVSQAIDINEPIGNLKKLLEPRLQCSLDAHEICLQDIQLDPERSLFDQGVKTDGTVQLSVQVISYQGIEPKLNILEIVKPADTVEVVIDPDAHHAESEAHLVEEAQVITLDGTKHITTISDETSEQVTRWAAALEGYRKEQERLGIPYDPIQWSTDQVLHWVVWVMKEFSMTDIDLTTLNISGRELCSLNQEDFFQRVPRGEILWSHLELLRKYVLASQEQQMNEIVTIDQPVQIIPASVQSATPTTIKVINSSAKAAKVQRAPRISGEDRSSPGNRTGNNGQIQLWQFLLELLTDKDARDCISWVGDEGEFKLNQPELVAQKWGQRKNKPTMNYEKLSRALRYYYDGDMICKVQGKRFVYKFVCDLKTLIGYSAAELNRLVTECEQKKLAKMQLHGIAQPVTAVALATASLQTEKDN
A digest of the protocol:
as §1

In a further experiment the target is T4, ERG (Homo sapiens, UniProt P11308 1-479).
T4 sequence: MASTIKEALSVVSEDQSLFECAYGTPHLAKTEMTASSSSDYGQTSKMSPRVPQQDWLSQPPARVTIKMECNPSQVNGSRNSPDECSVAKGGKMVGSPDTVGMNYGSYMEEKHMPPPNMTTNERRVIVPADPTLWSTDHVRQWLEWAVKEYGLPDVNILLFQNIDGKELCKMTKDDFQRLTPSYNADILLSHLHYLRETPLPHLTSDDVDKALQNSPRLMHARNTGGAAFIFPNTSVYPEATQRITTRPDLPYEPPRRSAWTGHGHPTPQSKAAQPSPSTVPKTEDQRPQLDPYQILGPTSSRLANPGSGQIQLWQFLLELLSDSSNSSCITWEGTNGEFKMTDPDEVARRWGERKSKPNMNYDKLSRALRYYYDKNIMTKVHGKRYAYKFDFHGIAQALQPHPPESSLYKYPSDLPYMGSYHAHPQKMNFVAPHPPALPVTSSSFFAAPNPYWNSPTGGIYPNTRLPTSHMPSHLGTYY
A digest of the protocol: as §1

The target in another experiment is ELF1 (Homo sapiens, UniProt P32519 1-619). A digest of the protocol:
as §1

For another experiment, the target named is T5, EHF (Homo sapiens, UniProt Q9NZC4 1-300).
T5 sequence: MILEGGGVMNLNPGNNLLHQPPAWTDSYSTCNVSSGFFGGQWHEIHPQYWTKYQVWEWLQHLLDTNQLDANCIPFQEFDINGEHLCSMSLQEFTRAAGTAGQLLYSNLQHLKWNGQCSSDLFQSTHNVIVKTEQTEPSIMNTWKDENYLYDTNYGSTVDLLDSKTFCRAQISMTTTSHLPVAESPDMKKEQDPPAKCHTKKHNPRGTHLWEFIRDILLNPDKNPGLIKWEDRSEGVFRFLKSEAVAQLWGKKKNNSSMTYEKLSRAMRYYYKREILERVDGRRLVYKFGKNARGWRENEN
Summed up:
as §1

The target in another experiment is SPI1 (Homo sapiens, UniProt P17947 1-270). Summed up: as §1
The target of another experiment is SPIB (Homo sapiens, UniProt Q01892 1-262). A digest of the protocol:
as §1

The target of another experiment is T6, ELK3 (Homo sapiens, UniProt P41970 1-407).
T6 sequence: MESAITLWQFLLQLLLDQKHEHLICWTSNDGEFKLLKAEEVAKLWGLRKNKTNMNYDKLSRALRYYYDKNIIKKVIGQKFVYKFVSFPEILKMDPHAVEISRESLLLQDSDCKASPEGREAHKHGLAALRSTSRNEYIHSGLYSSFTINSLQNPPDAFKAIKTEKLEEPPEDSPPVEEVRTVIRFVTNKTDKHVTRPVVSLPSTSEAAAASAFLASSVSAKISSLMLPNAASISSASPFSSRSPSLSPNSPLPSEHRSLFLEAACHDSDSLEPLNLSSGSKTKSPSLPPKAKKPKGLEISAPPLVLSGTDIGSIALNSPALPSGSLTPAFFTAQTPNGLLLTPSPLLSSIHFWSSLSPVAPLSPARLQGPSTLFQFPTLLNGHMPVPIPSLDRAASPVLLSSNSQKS
Summed up: as §1

SPIB, sequence (Q01892 whole entry): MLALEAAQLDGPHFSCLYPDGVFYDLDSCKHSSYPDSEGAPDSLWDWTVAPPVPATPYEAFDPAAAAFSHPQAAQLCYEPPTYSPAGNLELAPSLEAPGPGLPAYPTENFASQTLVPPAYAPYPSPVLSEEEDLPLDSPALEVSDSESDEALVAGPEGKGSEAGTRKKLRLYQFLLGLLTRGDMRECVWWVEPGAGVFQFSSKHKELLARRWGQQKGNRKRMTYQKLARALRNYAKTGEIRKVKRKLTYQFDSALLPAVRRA
ELF1, sequence (P32519 whole entry): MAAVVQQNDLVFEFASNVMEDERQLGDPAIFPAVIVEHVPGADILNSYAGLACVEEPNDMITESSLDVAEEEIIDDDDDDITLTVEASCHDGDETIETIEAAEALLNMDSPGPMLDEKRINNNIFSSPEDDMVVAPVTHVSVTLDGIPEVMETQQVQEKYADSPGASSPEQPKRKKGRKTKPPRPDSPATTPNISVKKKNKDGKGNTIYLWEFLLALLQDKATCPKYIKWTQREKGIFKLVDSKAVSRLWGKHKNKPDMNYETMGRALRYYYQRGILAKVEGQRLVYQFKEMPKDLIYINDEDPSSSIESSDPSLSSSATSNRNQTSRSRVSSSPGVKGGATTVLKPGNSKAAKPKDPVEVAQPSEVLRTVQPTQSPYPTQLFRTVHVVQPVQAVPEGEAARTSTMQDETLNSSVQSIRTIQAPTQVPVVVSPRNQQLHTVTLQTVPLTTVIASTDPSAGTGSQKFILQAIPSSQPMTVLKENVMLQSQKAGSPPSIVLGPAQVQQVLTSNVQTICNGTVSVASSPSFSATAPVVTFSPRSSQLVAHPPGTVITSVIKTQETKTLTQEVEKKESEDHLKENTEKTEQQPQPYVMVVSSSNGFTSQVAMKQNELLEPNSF

Turning to TACTGT, the binding signal was 1.15 fold enrichment (6-mer frequency, TF over GST control) with FLI1; 1.21 fold enrichment (6-mer frequency, TF over GST control) with ELK1; 1.13 fold enrichment (6-mer frequency, TF over GST control) with GABPA; 1.12 fold enrichment (6-mer frequency, TF over GST control) in the experiment with ERG; 1.12 fold enrichment (6-mer frequency, TF over GST control) with ELF1; 1.19 fold enrichment (6-mer frequency, TF over GST control) with EHF. For the same sequence, the binding signal with SPI1 is 1.11 fold enrichment (6-mer frequency, TF over GST control); in the experiment with SPIB, 1.12 fold enrichment (6-mer frequency, TF over GST control); with ELK3, 1.11 fold enrichment (6-mer frequency, TF over GST control).
ACGAAA: the binding signal was 1.2 fold enrichment (6-mer frequency, TF over GST control) in the experiment with FLI1; 1.12 fold enrichment (6-mer frequency, TF over GST control) with ELK1; 1.15 fold enrichment (6-mer frequency, TF over GST control) in the experiment with GABPA; 1.14 fold enrichment (6-mer frequency, TF over GST control) in the experiment with ERG; 1.13 fold enrichment (6-mer frequency, TF over GST control) with ELF1; 1.19 fold enrichment (6-mer frequency, TF over GST control) with EHF. Moreover, the binding signal is 1.14 fold enrichment (6-mer frequency, TF over GST control) with SPI1; 1.16 fold enrichment (6-mer frequency, TF over GST control) in the experiment with SPIB; 1.07 fold enrichment (6-mer frequency, TF over GST control) with ELK3.
Regarding TCAACT, the binding signal with FLI1 was 1.31 fold enrichment (6-mer frequency, TF over GST control); with ELK1, 1.31 fold enrichment (6-mer frequency, TF over GST control); with GABPA it was 1.34 fold enrichment (6-mer frequency, TF over GST control); in the experiment with ERG, 1.31 fold enrichment (6-mer frequency, TF over GST control); in the experiment with ELF1 it was 1.31 fold enrichment (6-mer frequency, TF over GST control); with EHF, 1.35 fold enrichment (6-mer frequency, TF over GST control). Besides, the binding signal is 1.36 fold enrichment (6-mer frequency, TF over GST control) in the experiment with SPI1; 1.3 fold enrichment (6-mer frequency, TF over GST control) with SPIB; 1.22 fold enrichment (6-mer frequency, TF over GST control) with ELK3.
Take TCTTAT: the binding signal with FLI1 was 1.41 fold enrichment (6-mer frequency, TF over GST control); with ELK1, 1.33 fold enrichment (6-mer frequency, TF over GST control); with GABPA, 1.25 fold enrichment (6-mer frequency, TF over GST control); with ERG it was 1.27 fold enrichment (6-mer frequency, TF over GST control); with ELF1, 1.28 fold enrichment (6-mer frequency, TF over GST control); with EHF, 1.16 fold enrichment (6-mer frequency, TF over GST control). Also, the binding signal is 1.28 fold enrichment (6-mer frequency, TF over GST control) with SPI1; 1.22 fold enrichment (6-mer frequency, TF over GST control) with SPIB; 1.31 fold enrichment (6-mer frequency, TF over GST control) with ELK3.
In the case of CCCCTC, the binding signal with FLI1 was 1.48 fold enrichment (6-mer frequency, TF over GST control); with ELK1 it was 1.29 fold enrichment (6-mer frequency, TF over GST control); with GABPA, 1.45 fold enrichment (6-mer frequency, TF over GST control); with ERG, 1.28 fold enrichment (6-mer frequency, TF over GST control); with ELF1 it was 1.43 fold enrichment (6-mer frequency, TF over GST control); in the experiment with EHF, 1.31 fold enrichment (6-mer frequency, TF over GST control). Also, the binding signal in the experiment with SPI1 is 1.39 fold enrichment (6-mer frequency, TF over GST control); in the experiment with SPIB it was 1.55 fold enrichment (6-mer frequency, TF over GST control); with ELK3, 1.37 fold enrichment (6-mer frequency, TF over GST control).
For the sequence CTTGTA, the binding signal with FLI1 is 1.5 fold enrichment (6-mer frequency, TF over GST control); with ELK1 it was 1.36 fold enrichment (6-mer frequency, TF over GST control); with GABPA, 1.37 fold enrichment (6-mer frequency, TF over GST control); with ERG, 1.33 fold enrichment (6-mer frequency, TF over GST control); with ELF1 it was 1.41 fold enrichment (6-mer frequency, TF over GST control); in the experiment with EHF, 1.42 fold enrichment (6-mer frequency, TF over GST control). Further, the binding signal with SPI1 is 1.39 fold enrichment (6-mer frequency, TF over GST control); with SPIB it was 1.44 fold enrichment (6-mer frequency, TF over GST control); with ELK3 it was 1.25 fold enrichment (6-mer frequency, TF over GST control).
Turning to CCCATA, the binding signal is 1.23 fold enrichment (6-mer frequency, TF over GST control) with FLI1; 1.26 fold enrichment (6-mer frequency, TF over GST control) with ELK1; 1.33 fold enrichment (6-mer frequency, TF over GST control) in the experiment with GABPA; 1.24 fold enrichment (6-mer frequency, TF over GST control) in the experiment with ERG; 1.21 fold enrichment (6-mer frequency, TF over GST control) with ELF1; 1.13 fold enrichment (6-mer frequency, TF over GST control) with EHF. In addition, the binding signal is 1.18 fold enrichment (6-mer frequency, TF over GST control) with SPI1; 1.34 fold enrichment (6-mer frequency, TF over GST control) with SPIB; 1.21 fold enrichment (6-mer frequency, TF over GST control) with ELK3.
